The list is not random: actives were taken first. Their share in the collection is about 2.2%.
Ba/F3 V617F tox = lowers viability of Ba/F3 cells expressing EpoR and JAK2V617F; ATP luminescence; inhibition, % at 5.6 µM; hit rate 1.1% among 220,000;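 active = inhibition above the campaign mean plus 3 SD over all tested compounds, cut at about 24% in these data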;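 also: cytokine-independent growth of Ba/F3 cells driven by EpoR plus mutant JAK2; 0% = DMSO-treated cells and 100% = JAK inhibitor I control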
APP 5UTR inh = APP translation inhibition; inhibition, % at 2 µM; AID 1285; hit rate 0.82% among 190,000; SH-SY5Y APP 5'UTR-luciferase reporter, luminescence;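 active = inhibition above a set limit, derived from the sample mean plus 3 SD, cut at about 45% in these data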
aSyn UTR inh = MLPCN primary screen, SNCA 5' untranslated region; alpha-synuclein 5'UTR reporter, inhibitor activity; inhibition, % (tested at 7.5 µM); hit rate 0.82% among 300,000; in the data active = inhibition above about 60%;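 also: H4 neuroglioblastoma cells stably carrying SNCA 5'UTR luciferase fusion; 0% = DMSO wells and 100% = positive control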
BaF3 parental = counter-screen for JAK2V617F inhibitors: parental Ba/F3 viability inhibitors; inhibition, % at 5.6 µM; hit rate 1.1% among 220,000; CellTiter-Glo ATP luminescence;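 active = inhibition above a per-campaign cutoff, the mean inhibition of all tested compounds plus 3 SD, cut at about 27% in these data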;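 also: 0% = DMSO wells and 100% = JAK Inhibitor I control wells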
IEC-6 tox = IEC-6 cytotoxicity, counter-screen for KLF5 inhibitors; luminescence viability; inhibition, % at 5 µM; hit rate 0.78% among 290,000; in the data active = inhibition above about 22%;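 also: 0% = plate median of test compound wells and 100% = cytotoxic reference compound wells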
KLF5 inh = kruppel-like factor 5 inhibition; DLD-1 KLF5 promoter-luciferase reporter, luminescence; inhibition, % at 5 µM; hit rate 0.23% among 290,000; AID 1700;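 active = inhibition above a per-plate limit of that plate's mean compound inhibition plus 3 SD, cut at about 60% in these data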;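 also: 0% = DMSO wells and 100% = LY294002 at 200 µM; higher means less KLF5 promoter-driven luciferase light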
* hit, by the source's call.

What do the screens show for `CCOC(=O)CN1C2=NCCCN2c2ccccc21`?
Ba/F3 V617F tox: -2; APP 5UTR inh: 8; aSyn UTR inh: -10; BaF3 parental: 0; IEC-6 tox: -1; KLF5 inh: -28

What do the screens show for `O=C(NNC(=O)C(c1ccccc1)c1ccccc1)c1ccccn1`?
Ba/F3 V617F tox: 9; APP 5UTR inh: 55*; aSyn UTR inh: 72*; BaF3 parental: 4; IEC-6 tox: 55*; KLF5 inh: 26

How did CCN(CC)c1ccc(NC2=C(Cl)C(=O)c3ccccc3C2=O)cc1 do in these assays?
Ba/F3 V617F tox: -2; APP 5UTR inh: 96*; BaF3 parental: 0; IEC-6 tox: 9; KLF5 inh: -63

What do the screens show for `Cc1cc(C(=O)Nc2ccon2)ccc1[N+](=O)[O-]`?
aSyn UTR inh: -11

How did Cc1ccnc(NS(=O)(=O)c2ccc(NC(=O)COc3ccccc3)cc2)n1 do in these assays?
Ba/F3 V617F tox: -4; APP 5UTR inh: 25; aSyn UTR inh: 68*; BaF3 parental: 1; IEC-6 tox: -5; KLF5 inh: 9

How did CCOc1ccc(/C=C2\SC(=S)N(CCCC(=O)NCCCN3CCOCC3)C2=O)cc1 do in these assays?
aSyn UTR inh: 84*; IEC-6 tox: 0; KLF5 inh: 0

Results for N=c1ccn(Cc2ccc(Cl)cc2Cl)cc1 ?
Ba/F3 V617F tox: 90*; APP 5UTR inh: -1; aSyn UTR inh: 26; BaF3 parental: 71*; IEC-6 tox: 3; KLF5 inh: 15

How did Cc1ccc(NC2CC(C)NC(=S)N2)cc1 (stereo not given) do in these assays?
Ba/F3 V617F tox: -3; aSyn UTR inh: -45; BaF3 parental: 0; IEC-6 tox: -2; KLF5 inh: -16

Results for COc1ccc(CC(=O)NC(c2ccccc2)c2ccc(C)cc2)c(OC)c1 (stereo not given) ?
aSyn UTR inh: 14; IEC-6 tox: 3; KLF5 inh: 1

What do the screens show for `CCNC(=O)N1CCC(n2nccc2NC(=O)CCCc2ccccc2)CC1`?
aSyn UTR inh: 7; IEC-6 tox: -4; KLF5 inh: -28

Results for CCC(C(=O)N1CCOCC1)n1c2ccccc2c2nc(=O)cc(C)n21 (stereo not given) ?
aSyn UTR inh: 12; IEC-6 tox: -4; KLF5 inh: -62

How did CC(C)NS(=O)(=O)c1ccc(CCC(=O)N2CCC(C(N)=O)CC2)cc1 do in these assays?
Ba/F3 V617F tox: 2; APP 5UTR inh: -14; aSyn UTR inh: -9; BaF3 parental: 8; IEC-6 tox: -4; KLF5 inh: -17

How did N=c1ccn(Cc2cccc(F)c2)cc1 do in these assays?
Ba/F3 V617F tox: 71*; aSyn UTR inh: 17; BaF3 parental: 66*; IEC-6 tox: -1; KLF5 inh: 16

What do the screens show for `COc1ccc(-c2c[n+](CC(=O)c3ccccc3)c3n2CCCCC3)cc1`?
Ba/F3 V617F tox: 48*; aSyn UTR inh: 11; BaF3 parental: 60*; IEC-6 tox: -2; KLF5 inh: -27

How did Clc1ccc(C[n+]2cc(-c3ccccc3)n3c2CCC3)cc1Cl do in these assays?
Ba/F3 V617F tox: 85*; APP 5UTR inh: 14; aSyn UTR inh: 1; BaF3 parental: 71*; IEC-6 tox: -5; KLF5 inh: -32

Results for Cn1c(=O)[nH]c2cc3ccccc3cc21 ?
Ba/F3 V617F tox: 0; APP 5UTR inh: 7; aSyn UTR inh: 62*; BaF3 parental: 7; IEC-6 tox: 0; KLF5 inh: -5

What do the screens show for `OCCN1CCN(CC/C=C2/c3ccccc3CSc3ccccc32)CC1`?
aSyn UTR inh: 103*

How did Cc1ccc2nc(NC(=O)c3ccco3)sc2c1 do in these assays?
Ba/F3 V617F tox: -1; APP 5UTR inh: -84; aSyn UTR inh: 85*; BaF3 parental: 4; IEC-6 tox: 2; KLF5 inh: 59

Results for Cc1nonc1C(=O)N1CCCC(Nc2ccc(C(C)C)cc2)C1 (stereo not given) ?
aSyn UTR inh: -11; IEC-6 tox: 8; KLF5 inh: -20

Results for COc1cc(OC)cc(C(=O)NCC(=O)OCC(=O)/C=C2/N(C)c3ccccc3C2(C)C)c1 ?
Ba/F3 V617F tox: -1; APP 5UTR inh: 12; aSyn UTR inh: 11; BaF3 parental: 4; IEC-6 tox: -2; KLF5 inh: -10

Results for CC(C)(C)c1nnc(N/N=C/c2cc(Br)ccc2O)n(N)c1=O ?
Ba/F3 V617F tox: 0; APP 5UTR inh: 80*; aSyn UTR inh: 116*; BaF3 parental: 1; IEC-6 tox: -3; KLF5 inh: 9

High-throughput results as filed in PubChem BioAssay.
